Results taken from PubChem BioAssay (NCATS).
Records with an inconclusive call do not appear. The source made the active and inactive calls. Unless noted, calls follow the shape of the dose curve; as a rule, active = well fitted curve in the direction sought with a large enough effect; inconclusive = small, poorly fitted or top-dose-only effect, or another doubt; inactive = no such curve, though single readings can be large; an effect the other way counts as inactive or inconclusive.

Assays:
[1] = molecular target: Lysosomal acid glucosylceramidase (Homo sapiens) (UniProt P04062); assay: Glucocerebrosidase-p2 (AID 348; in the data active = potency below about 10 µM; also: potency is read from the fitted curve at half-maximal effect); conditions: purified GBA, blue fluorogenic substrate, 40 min
Lysosomal acid glucosylceramidase (Homo sapiens), sequence (P04062 whole entry, looked up): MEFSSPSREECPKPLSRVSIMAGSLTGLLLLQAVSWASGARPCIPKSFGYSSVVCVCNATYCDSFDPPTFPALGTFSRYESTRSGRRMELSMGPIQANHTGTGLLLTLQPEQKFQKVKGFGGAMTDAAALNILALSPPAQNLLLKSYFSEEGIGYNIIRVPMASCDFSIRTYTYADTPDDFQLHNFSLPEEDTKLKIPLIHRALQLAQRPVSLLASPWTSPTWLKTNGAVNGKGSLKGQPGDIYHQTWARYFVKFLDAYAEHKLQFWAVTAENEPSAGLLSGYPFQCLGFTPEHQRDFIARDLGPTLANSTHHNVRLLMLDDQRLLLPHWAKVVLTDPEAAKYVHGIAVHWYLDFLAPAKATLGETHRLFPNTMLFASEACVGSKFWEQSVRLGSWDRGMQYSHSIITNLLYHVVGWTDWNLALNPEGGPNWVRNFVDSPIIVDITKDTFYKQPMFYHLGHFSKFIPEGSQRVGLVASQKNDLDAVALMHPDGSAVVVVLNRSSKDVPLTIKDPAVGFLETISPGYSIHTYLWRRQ
Summary of the method: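 Compounds titrated from 0.6 nM upwards against 0.2 nM enzyme in pH 5.9 citric acid/KH2PO4, taurocholate, tween-20; blue fluorogenic substrate 80 uM, 40 min room temperature, stopped and read Ex 365/Em 440 for AC50.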

[2] = AP1 Signaling Pathway (AID 357; active = well fitted curve in either direction with a large enough effect, not every such curve was filed as active; also: % is scaled to controls: 0 for no effect and ±100 for the full control effect); conditions: ME-180 AP-1-bla reporter, EGF-induced, beta-lactamase ratio, 5 h; at 7.69 µM (top of the series) unless noted
Summary of the method: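 AP-1-bla ME-180 cells with beta-lactamase reporter under AP-1 response element, stimulated with EC50 EGF; compounds titrated, 5 hours at 37 degrees Celsius. CCF4 read at 460/530 nm ratio; positive and negative modulators judged by AC50.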

[3] = molecular target: Cytochrome P450 1A2 (Homo sapiens) (UniProt P05177); assay: p450-cyp1a2 (AID 410; calls by dose curve; also: potency is read from the fitted curve at half-maximal effect); conditions: recombinant CYP1A2, luciferin-ME demethylation, luminescence; series mostly up to 57 µM
Cytochrome P450 1A2 (Homo sapiens), sequence (P05177 whole entry, looked up): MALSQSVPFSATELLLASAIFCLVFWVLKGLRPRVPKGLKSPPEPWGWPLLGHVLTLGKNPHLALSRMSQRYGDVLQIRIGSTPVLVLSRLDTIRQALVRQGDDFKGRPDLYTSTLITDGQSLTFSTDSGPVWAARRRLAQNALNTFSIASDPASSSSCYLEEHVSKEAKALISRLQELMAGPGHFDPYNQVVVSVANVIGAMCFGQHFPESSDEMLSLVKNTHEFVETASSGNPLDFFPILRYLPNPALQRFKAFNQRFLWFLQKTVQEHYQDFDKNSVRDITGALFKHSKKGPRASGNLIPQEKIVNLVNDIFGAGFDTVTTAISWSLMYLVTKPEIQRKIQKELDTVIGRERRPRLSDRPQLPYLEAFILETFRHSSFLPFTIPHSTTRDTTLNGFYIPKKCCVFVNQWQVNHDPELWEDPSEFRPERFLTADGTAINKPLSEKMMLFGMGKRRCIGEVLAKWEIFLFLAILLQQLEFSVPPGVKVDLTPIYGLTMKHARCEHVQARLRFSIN
Summary of the method: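 Inhibition was calculated relative to 57 uM furafylline (full inhibition). The reaction used human CYP1A2 at 20nM with Luciferin-ME at its Km, 100uM, driven by an NADPH-regenerating system for 60 min at room temperature.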

[4] = Stat Signaling Pathway (AID 446; active = well fitted curve in either direction with a large enough effect, not every such curve was filed as active;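 also: ME-180 cervical cancer cells given 40 pM IL-6 alongside compound; SIE-controlled beta-lactamase reporter measured as 460/530 nm FRET emission ratio; % is scaled to controls: 0 for no effect and ±100 for the full control effect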); conditions: ME-180 SIE beta-lactamase reporter, IL-6 stimulated, 5 h; at 7.69 µM (top of the series) unless noted
Summary of the method: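 Screening format detects activators and inhibitors alike: ME-180 SIE-bla cells stimulated at 40 pM IL-6 for 5 hrs with compound, then dual-emission beta-lactamase read at 405 nm excitation.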

[5] = molecular target: Glucocorticoid receptor (Homo sapiens) (UniProt P04150); assay: GR-EFC Redistribution (AID 451; calls by dose curve; also: potency is read from the fitted curve at half-maximal effect); conditions: CHO-K1 GR-EFC translocation, beta-gal luminescence, 2 h
Glucocorticoid receptor (Homo sapiens), sequence (P04150 whole entry, looked up, the tested form may be a part): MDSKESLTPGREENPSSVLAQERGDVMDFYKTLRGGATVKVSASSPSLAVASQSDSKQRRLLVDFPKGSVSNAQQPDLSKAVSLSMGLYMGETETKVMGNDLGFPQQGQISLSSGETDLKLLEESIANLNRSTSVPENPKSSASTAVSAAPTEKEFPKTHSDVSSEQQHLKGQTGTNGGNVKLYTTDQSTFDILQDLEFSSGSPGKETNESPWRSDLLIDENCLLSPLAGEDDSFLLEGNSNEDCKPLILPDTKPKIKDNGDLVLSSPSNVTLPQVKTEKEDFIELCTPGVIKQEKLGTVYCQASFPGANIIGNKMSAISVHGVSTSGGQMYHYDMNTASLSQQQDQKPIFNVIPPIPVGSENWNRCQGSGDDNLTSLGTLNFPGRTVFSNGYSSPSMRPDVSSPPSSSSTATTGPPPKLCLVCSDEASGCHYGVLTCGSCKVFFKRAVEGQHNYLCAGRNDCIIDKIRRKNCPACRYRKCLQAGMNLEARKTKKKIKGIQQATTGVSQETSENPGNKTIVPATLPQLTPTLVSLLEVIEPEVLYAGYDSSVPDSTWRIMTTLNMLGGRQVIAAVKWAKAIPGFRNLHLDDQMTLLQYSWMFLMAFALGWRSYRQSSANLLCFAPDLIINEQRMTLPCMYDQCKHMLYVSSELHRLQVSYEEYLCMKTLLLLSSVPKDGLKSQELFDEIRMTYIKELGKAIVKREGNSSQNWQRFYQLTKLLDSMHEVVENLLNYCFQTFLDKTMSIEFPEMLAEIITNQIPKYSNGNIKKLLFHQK
Summary of the method: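 CHO-K1 cells stably expressing nuclear-localized β-gal enzyme acceptor and GR fused C-terminally to the enzyme donor fragment; ligand-driven nuclear translocation restores β-gal by complementation. Compounds titrated up to 46 uM final, 2 h at 37 °C; luminescence read.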

[6] = molecular target: Mitogen-activated protein kinase 10 (Mus musculus) (UniProt Q61831); assay: JNK3 AlphaScreen Assay (AID 530; active = well fitted curve in either direction with a large enough effect, not every such curve was filed as active;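 also: kinase came from lysate of stimulated human HepG2 cells; signal reports phosphorylation of biotinylated GST-cJun 1-79 at Ser73 with 10 µM ATP; % is scaled to controls: 0 for no effect and ±100 for the full control effect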); conditions: JNK3 lysate, c-Jun phosphorylation; series mostly up to 57.1 µM
Summary of the method: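 JNK3 came from HepG2 lysates pre-activated with IL-1beta and TNF-alpha and phosphorylated biotinylated GST-cJun (1-79) at 10 uM ATP, pH 7.6, room temperature. Compounds were titrated. AlphaScreen signal used anti-phospho-cJun (Ser73) antibody.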

[7] = molecular target: Cytochrome P450 3A4 (Homo sapiens) (UniProt P08684); assay: qHTS Assay for Inhibitors and Substrates of Cytochrome P450 3A4 (AID 884); conditions: recombinant CYP3A4, Luciferin-PPXE luminescence; series mostly up to 57.1 µM; also: potency is read from the fitted curve at half-maximal effect; nearly all actives have a fitted effect of over 50% in size
Cytochrome P450 3A4 (Homo sapiens), sequence (P08684 whole entry, looked up): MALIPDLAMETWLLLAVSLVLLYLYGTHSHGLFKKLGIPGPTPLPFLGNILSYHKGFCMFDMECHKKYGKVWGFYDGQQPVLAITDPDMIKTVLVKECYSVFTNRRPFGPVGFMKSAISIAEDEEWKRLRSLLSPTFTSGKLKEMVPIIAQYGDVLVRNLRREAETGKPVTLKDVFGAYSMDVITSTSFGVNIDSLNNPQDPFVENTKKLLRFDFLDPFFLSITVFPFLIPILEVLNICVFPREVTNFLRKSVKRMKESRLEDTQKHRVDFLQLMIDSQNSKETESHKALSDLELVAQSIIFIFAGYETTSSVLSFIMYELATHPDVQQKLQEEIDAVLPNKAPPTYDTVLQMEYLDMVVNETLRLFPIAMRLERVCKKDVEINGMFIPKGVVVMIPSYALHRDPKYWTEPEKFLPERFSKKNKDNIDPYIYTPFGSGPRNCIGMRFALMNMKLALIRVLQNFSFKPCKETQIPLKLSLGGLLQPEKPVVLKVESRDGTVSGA
Summary of the method: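 20 nM human CYP3A4 with 25 uM Luciferin-PPXE (at KM) in 200 mM KPO4, preincubated 10 min with compound; NADPH regeneration started a 60 min RT reaction. Luciferin detected by luminescence, normalized to 57 uM ketoconazole as full inhibition.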

[8] = molecular target: Cytochrome P450 3A4 (Homo sapiens) (UniProt P08684); assay: qHTS Assay for Activators of Cytochrome P450 3A4 (AID 885); conditions: recombinant CYP3A4, Luciferin-PPXE luminescence, 60 min; series mostly up to 57.1 µM; also: nearly all actives have a fitted effect of over 65% in size
Summary of the method: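 Steps: enzyme/substrate mix dispensed; compound added, 10 min RT; NADPH regeneration solution added, 60 min RT; luciferin detection buffer stops reaction; 20 min later luminescence measured.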

[9] = molecular target: Cytochrome P450 2C19 (Homo sapiens) (UniProt P33261); assay: qHTS Assay for Inhibitors and Substrates of Cytochrome P450 2C19 (AID 899); conditions: recombinant CYP2C19, luciferin-H EGE luminescence; series mostly up to 57.1 µM; also: potency is read from the fitted curve at half-maximal effect; nearly all actives have a fitted effect of over 60% in size
Cytochrome P450 2C19 (Homo sapiens), sequence (P33261 whole entry, looked up): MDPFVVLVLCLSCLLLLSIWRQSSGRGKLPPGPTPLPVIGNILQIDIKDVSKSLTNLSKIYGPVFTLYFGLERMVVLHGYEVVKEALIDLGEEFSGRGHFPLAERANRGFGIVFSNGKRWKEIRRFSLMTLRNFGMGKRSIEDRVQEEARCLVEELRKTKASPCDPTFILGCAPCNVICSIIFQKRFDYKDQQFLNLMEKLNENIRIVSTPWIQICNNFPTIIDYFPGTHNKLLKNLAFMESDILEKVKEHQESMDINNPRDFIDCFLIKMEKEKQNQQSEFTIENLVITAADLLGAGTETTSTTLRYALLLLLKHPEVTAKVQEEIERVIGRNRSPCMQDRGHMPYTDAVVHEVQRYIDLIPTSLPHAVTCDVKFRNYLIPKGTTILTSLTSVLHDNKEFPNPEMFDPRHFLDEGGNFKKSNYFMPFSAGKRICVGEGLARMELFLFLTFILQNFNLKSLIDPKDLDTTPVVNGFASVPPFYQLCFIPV
Summary of the method: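 Human CYP2C19 (5nM) with Luciferin-H EGE at 10uM (its KM) in 50mM KPO4 was preincubated with compound for 10 min at 37C. NADPH regeneration started a 60 min 37C reaction. Luciferin was read by luminescence, normalized to 57uM ketoconazole.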

[10] = qHTS Assay for Lipid Storage Modulators (AID 1519; calls by dose curve); conditions: Drosophila S3 cells, BODIPY lipid droplet/cell ratio, laser cytometry, cells loaded with oleic acid; for activity change, negative = inhibition: at 57.5 µM (top of the series)
Summary of the method: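 Cells seeded at 5,000 per well were treated with compounds over a concentration series and loaded with oleic acid (400 uM, as added). Lipid droplet fluorescence (488 nm excitation, 500-530 nm channel) was read by laser-scanning cytometry and normalized to 20 uM Triacsin C.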

[11] = molecular target: Dual specificity protein kinase CLK4 (Homo sapiens) (UniProt Q9HAZ1); assay: qHTS Assay for Inhibitors of CDC-like Kinase 4 (Kinase-Glo Assay) (AID 1770); conditions: recombinant Clk4, Kinase-Glo ATP depletion luminescence; series mostly up to 66.7 µM; also: nearly all actives have a fitted effect of over 65% in size; also: potency is read from the fitted curve at half-maximal effect
Dual specificity protein kinase CLK4 (Homo sapiens), sequence (Q9HAZ1 whole entry, looked up): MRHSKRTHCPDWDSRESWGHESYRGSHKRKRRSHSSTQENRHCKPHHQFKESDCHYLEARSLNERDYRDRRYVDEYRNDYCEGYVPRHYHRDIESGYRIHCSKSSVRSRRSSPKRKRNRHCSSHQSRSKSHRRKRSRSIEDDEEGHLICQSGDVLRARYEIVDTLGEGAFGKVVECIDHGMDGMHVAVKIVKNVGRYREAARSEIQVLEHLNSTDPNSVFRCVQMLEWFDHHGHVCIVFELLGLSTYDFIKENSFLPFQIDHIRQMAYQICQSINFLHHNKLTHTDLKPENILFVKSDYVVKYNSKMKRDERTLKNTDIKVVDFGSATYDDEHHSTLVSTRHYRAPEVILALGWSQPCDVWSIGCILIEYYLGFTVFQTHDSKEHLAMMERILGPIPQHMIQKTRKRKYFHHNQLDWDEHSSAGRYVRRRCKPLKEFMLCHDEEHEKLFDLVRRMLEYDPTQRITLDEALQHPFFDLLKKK
Summary of the method: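 Substrate mix (RS peptide 100 uM, ATP 1 uM) dispensed, compound pinned in, then Clk4 added to 25 nM final. Incubated 4.5 h at RT; Kinase-Glo reagent added, luminescence read after 5 min.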

[12] = molecular target: Dual specificity protein kinase CLK4 (Homo sapiens) (UniProt Q9HAZ1); assay: qHTS Assay for Inhibitors of CDC-like Kinase 4 (ADP-Glo Assay) (AID 1771); conditions: recombinant CLK4, ADP-Glo luminescence; series mostly up to 80 µM; also: nearly all actives have a fitted effect of over 70% in size; also: potency is read from the fitted curve at half-maximal effect
Summary of the method: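 Kinase reaction: Clk4 at 25 nM, RS repeat peptide substrate at 100 uM, ATP at 1 uM, 1 hr, room temperature. Product ADP detected as luciferase signal via ADP-Glo.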

[13] = molecular target: Dual specificity protein kinase CLK4 (Homo sapiens) (UniProt Q9HAZ1); assay: qHTS Assay for Inhibitors of CDC-like Kinase 4 (ADP-FP Assay) (AID 1795); conditions: Transcreener ADP fluorescence polarization; series mostly up to 50 µM; also: nearly all actives have a fitted effect of over 60% in size; also: potency is read from the fitted curve at half-maximal effect
Summary of the method: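 Clk4 6.25 nM; RS peptide 100 uM; ATP 1 uM; 25 mM Tris pH 7.5, 10 mM MgCl2; 1 h reaction. ADP detected via antibody/orange tracer FP displacement; TG003 positive control.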

[14] = Primary qHTS for small molecule stabilizers of the endoplasmic reticulum resident proteome: Secreted ER Calcium Modulated Protein (SERCaMP) assay (AID 1508630); conditions: SH-SY5Y GLuc-SERCaMP (Gaussia luciferase released on ER calcium loss) secretion, thapsigargin, luminescence; series mostly up to 38.4 µM; also: % is scaled to controls: 0 for no effect and ±100 for the full control effect
Summary of the method: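 GLuc-SERCaMP-expressing SH-SY5Y cells, pretreated 16 h with compound, are challenged with thapsigargin to empty ER calcium stores; after 4 h, coelenterazine is added directly to the medium and luminescence is imaged.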

[15] = NFAT Signaling Pathway (AID 444; active = well fitted curve in either direction with a large enough effect, not every such curve was filed as active); conditions: Jurkat NFAT-bla M1, carbachol, beta-lactamase ratio, 5 h; at 7.69 µM (top of the series) unless noted
Summary of the method: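 Jurkat cells carrying an NFAT-driven β-lactamase reporter and co-transfected muscarinic M1 receptor were treated with compound plus carbachol (1 uM final, an EC50 level) for 5 h at 37 °C. CCF4 loading followed for 1 h at RT; 460/530 nm ratio gave %activity.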

[16] = molecular target: Glucocorticoid receptor (Homo sapiens) (UniProt P04150); assay: GR-GFP Redistribution (AID 450;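 active = compounds whose dose series gives a full or clear partial fitted curve of increased nuclear translocation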; also: potency is read from the fitted curve at half-maximal effect); conditions: U2OS GR-GFP nuclear translocation, laser cytometry, 2 h
[17] = molecular target: Ubiquitin carboxyl-terminal hydrolase 1 (Homo sapiens) (UniProt O94782); assay: Inhibitors of USP1/UAF1: Pilot qHTS (AID 504865); conditions: purified USP1/UAF1, Ub-rhodamine cleavage fluorescence; series mostly up to 54.9 µM;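 also: rhodamine fluorescence freed from ubiquitin-rhodamine substrate followed over time; top concentration of the series differs between compounds; % is scaled to controls: 0 for no effect and ±100 for the full control effect; nearly all actives have a fitted effect of over 35% in size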
Ubiquitin carboxyl-terminal hydrolase 1 (Homo sapiens), sequence (O94782 whole entry, looked up): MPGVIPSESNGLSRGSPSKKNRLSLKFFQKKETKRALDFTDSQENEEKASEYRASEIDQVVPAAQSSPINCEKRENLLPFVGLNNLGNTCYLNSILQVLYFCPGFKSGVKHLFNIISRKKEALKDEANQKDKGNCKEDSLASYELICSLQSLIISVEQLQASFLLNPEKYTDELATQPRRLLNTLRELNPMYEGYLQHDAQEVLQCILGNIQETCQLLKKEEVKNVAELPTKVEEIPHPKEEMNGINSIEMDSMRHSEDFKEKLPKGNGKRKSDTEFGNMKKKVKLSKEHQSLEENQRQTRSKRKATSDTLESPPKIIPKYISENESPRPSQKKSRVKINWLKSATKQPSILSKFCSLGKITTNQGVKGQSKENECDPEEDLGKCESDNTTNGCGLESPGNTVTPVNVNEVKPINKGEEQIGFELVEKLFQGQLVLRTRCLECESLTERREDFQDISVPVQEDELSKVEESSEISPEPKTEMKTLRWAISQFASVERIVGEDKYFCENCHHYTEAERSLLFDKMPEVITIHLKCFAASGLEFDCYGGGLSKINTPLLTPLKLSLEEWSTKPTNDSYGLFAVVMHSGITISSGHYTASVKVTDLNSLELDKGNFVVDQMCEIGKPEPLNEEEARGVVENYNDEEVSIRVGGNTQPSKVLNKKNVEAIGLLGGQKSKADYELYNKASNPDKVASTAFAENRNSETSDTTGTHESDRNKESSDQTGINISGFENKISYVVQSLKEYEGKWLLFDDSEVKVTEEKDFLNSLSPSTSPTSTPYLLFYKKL
Summary of the method: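 In 50mM HEPES pH 7.8 containing 0.5mM EDTA, 1mM TCEP, 0.1 mg/ml BSA and 0.01% Tween-20, 1nM USP1/UAF1 is exposed to compound for 15 min, then Ub-Rho (150nM final) is added and fluorescence is read over time.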

[18] = molecular target: 3',5'-cyclic-AMP phosphodiesterase 4B (Homo sapiens) (UniProt Q07343); assay: qHTS Assay for Inhibitors of PDE-IV (AID 607; active = well fitted activation curve with a large enough effect in the main read-out, with a control signal flat, not every such curve was filed as active; also: % of control where 0% means no effect); conditions: HEK293 ACTOne CNG channel cells, membrane potential fluorescence; series mostly up to 22.9 µM
3',5'-cyclic-AMP phosphodiesterase 4B (Homo sapiens), sequence (Q07343 whole entry, looked up): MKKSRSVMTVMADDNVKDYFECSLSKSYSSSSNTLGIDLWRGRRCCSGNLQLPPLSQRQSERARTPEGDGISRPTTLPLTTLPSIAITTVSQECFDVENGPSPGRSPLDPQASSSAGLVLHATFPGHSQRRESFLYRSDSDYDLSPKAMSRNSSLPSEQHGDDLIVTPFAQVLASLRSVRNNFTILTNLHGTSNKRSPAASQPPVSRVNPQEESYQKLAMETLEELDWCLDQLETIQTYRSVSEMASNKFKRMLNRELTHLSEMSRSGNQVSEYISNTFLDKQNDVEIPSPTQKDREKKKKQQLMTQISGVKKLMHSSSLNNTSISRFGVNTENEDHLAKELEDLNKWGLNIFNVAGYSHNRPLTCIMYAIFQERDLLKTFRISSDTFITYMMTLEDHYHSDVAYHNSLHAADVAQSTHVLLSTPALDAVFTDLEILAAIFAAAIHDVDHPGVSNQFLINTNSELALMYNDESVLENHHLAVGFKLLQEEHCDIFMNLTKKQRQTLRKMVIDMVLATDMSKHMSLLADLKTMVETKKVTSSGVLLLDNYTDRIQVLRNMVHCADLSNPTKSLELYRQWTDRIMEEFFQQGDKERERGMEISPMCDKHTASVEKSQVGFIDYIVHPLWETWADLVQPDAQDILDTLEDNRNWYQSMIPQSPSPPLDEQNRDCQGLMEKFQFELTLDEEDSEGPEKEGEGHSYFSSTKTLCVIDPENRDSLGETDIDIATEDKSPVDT
Summary of the method: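 The readout is membrane depolarisation from a cAMP-sensing CNG channel, detected with a potential dye at ex 535/em 590. Cells were HEK293-derived (endogenous PDE-IV) at 1000 cells/well, titrated up to 22.9 uM final.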

[19] = qHTS Assay for Identification of Small Molecule Agonists for Hypoxia Response Element Signaling Pathway (AID 914; active = well fitted activation curve with a large enough effect in the signal ratio, with a control signal flat, not every such curve was filed as active; the % refers to the signal ratio; also: potency is read from the fitted curve at half-maximal effect); conditions: ME-180 (cervical carcinoma) HRE-bla reporter, beta-lactamase ratio, CoCl2, 17 h; activation: stronger effect = higher value
Summary of the method: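 Reporter activity (beta-lactamase, CCF4 460nm/530nm ratio) in HRE-bla ME-180 cells is recorded after 17 h compound exposure with EC50 CoCl2 at 37 degrees Celsius. AC50 values come from titration data.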

[20] = measured here: cell count channel max response
[21] = measured here: lipid channel max response

Clc1ccccc1-c1cncnc1NCc1cccs1
23.3%: max response [10, 21]
active: Potency [3] 3.98 µM | Potency [7] 0.501 µM | Potency [9] 1.58 µM
inactive: Potency [1] > 11.4 µM | activity change, negative = inhibition [2] -10.1% | activity, negative = inhibition [4] -9.78% | Potency [5] > 46 µM | outcome [6] | Potency [8] | activity change, negative = inhibition [10] 4.06% | Potency [11] | Potency [12] | Potency [13] | Potency [14]
21%: max response [10, 20]

COc1cccc(Nc2ncc3nc(-c4ccccc4)c(=O)n(Cc4cccs4)c3n2)c1
20.3%: max response [10, 20]
24.9%: max response [10, 21]
inactive: Potency [1] > 11.4 µM | activity change, negative = inhibition [2] -7.2% | activity change, negative = inhibition [15] -11.8% | activity, negative = inhibition [4] 21.9% | Potency [16] > 9.22 µM | Potency [5] > 46 µM | outcome [6] | activity change, negative = inhibition [10] 5.46% | Potency [11] | Potency [12] | Potency [13] | Potency [17] | Potency [14]

O=c1c(-c2cc(F)cc(F)c2)nc2cnc(N3CCOCC3)nc2n1C[C@H]1CCCO1
active: Potency [3] 2.51 µM
8.91%: max response [10, 20]
13.4%: max response [10, 21]
inactive: Potency [1] > 11.4 µM | activity change, negative = inhibition [2] 10.4% | activity, negative = inhibition [4] 0.32% | Potency [16] > 9.22 µM | Potency [5] > 46 µM | outcome [6] | Potency [18] | activity change, negative = inhibition [10] 5.53% | Potency [11] | Potency [12] | Potency [13] | Potency [17] | Potency [14]

Cc1noc(C)c1-c1ccc2ncnc(Nc3ccc(F)cc3)c2c1
29.1%: max response [10, 21]
23.8%: max response [10, 20]
active: Potency [3] 3.98 µM | Potency [11] 4.47 µM | Potency [12] 6.31 µM | Potency [13] 3.16 µM
inactive: Potency [1] > 11.4 µM | activity change, negative = inhibition [2] -20.2% | activity, negative = inhibition [4] -24.6% | Potency [5] > 46 µM | outcome [6] | Potency [18] | Potency [8] | activity change, negative = inhibition [10] 6.07% | Potency [17] | Potency [14]

CC(=O)NCCNc1ncnc2ccc(-c3c(C)noc3C)cc12
28.8%: max response [10, 20]
29.5%: max response [10, 21]
inactive: Potency [1] > 11.4 µM | activity change, negative = inhibition [2] 12.8% | activity, negative = inhibition [4] -17.9% | Potency [16] > 46 µM | Potency [5] > 46 µM | outcome [6] | Potency [18] | Potency [8] | activity change, negative = inhibition [10] 3.36% | Potency [17] | Potency [14]
active: Potency [3] 15.8 µM | Potency [19] 3.16 µM | Potency [11] 7.08 µM | Potency [12] 6.31 µM | Potency [13] 7.08 µM

CN(C)c1ncc2nc(-c3ccc(F)cc3)c(=O)n(C[C@H]3CCCO3)c2n1
inactive: Potency [1] > 11.4 µM | activity change, negative = inhibition [2] 26.6% | activity change, negative = inhibition [15] 26.7% | Potency [16] > 9.22 µM | outcome [6] | Potency [18] | activity change, negative = inhibition [10] -2.2% | Potency [11] | Potency [12] | Potency [13] | Potency [17] | Potency [14]
6.86%: max response [10, 21]
12.6%: max response [10, 20]
active: Potency [3] 2.51 µM
